Assay results published in the supplement of paper PMC6555819.

test system: LXRb:RXRa (NR concentration 270 nM, RXRa partner concentration 90 nM); assay: PBM binding z-score (relative to random genomic background probes); higher = stronger binding; sequences stand for … in GC…GCGATTGACAGCGTAGAATGAAGG
Protocol: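 Protein-binding microarray (Agilent 4x180K custom design, double-stranded 60-nt probes: 5' GC cap, 34-nt variable region, 24-nt constant primer region; full probe sequence given). Purified or IVT nuclear receptor:RXRα heterodimers (3:1 NR:RXRα, mostly 270:90 nM) or homodimers were incubated for 1 h in PBS with 2% milk and no ligand, then detected with Alexa488 antibodies. Fluorescence from o1-orientation probes (~5 replicates averaged) was converted to z-scores against 500 random hg19 background probes. Variable regions are seed direct-repeat (DR0–DR5) sites, all their single-nucleotide variants and half-site ablations.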

Sequence | PBM binding z-score
TAGCCTAGGTCACATCGGGCCAGTATACGCTATA | 2.29
TCTAGTTGGTCACGGAGGACACACACGACGGGTA | 0.424
CATACAGGGTCGGCTAGGCCAGAGTAGGGACGGC | -0.242
TCTCGGAGGACACTAAAGGTCAGAGCTCGACATC | 3.73
AGAACGAGGTCACGCTGAGTTGATAGCAGAGTAG | 5.24
CCTAGCAGGCCAATCTAGGTCACTCAAGGCTTGA | 1.24
CCTTACGGGTAACGAGGTTATAGCACGACGAGCG | 0.414
TAGCCTAGGTCATGCGGGCCAATATAGTGTCGGC | 1.9
AGAATGAGGTTACTAAAGATCAGGGAAACGCTTG | 5.45
CGTCCAAGGTCACGGTCAGTGAAAGAGACTCGAA | 4.76
TATAAAGGGTCAAAGGCCAGAGTACGAATGTCGA | 5.24
CCTACTGGGCCATTCAGAGGGCATTGATCATATG | -0.224
GCTGCTAGTTCAACTGATGGTCAGCTAAAGCTCG | 0.0556
CGTTCAAGGTCAAAGGTCAGTGAAGAGATGACGG | 6.76
CCTACTGGGCCGTTCAGAGGTCATTGATCATATG | 3.55
TCTCGGAGGACACCAAAGGTCAGAGCTCGACATC | 3.46
CCTTAAGGGTCACGAGGTTATAGCACGACGAGCG | 5.38
CAAACTAGTTCAAGAGGTCAAAGTCCGCTTCCCG | 5.37
GCTTACGGGTCCAAGGTTATAGCATGAATAGAAT | 0.855
CAAACTAGGTCAAGGTCTAAGTCGGTTTGTGCCA | 1.6

Sequence | PBM binding z-score
TAGCCTAGTTCATTCAGGGGCCAGTATAGAAAGC | 0.643
CGTCAAACTTCAACTAAGGTAACGTAAAGCACGC | 0.543
CCGACTGGGGCAAGGTCACCATAACGCACAGCCA | 2.81
CCTACTGGGCCACGAAAGGCCATTGATTCAGTGA | -0.37
AGTCAAACTTCAGGACGAGGTAACGTAAAGCACG | -0.266
CGAACGAGGTCATTGACAGGACAGTGAATAGTAA | 5.01
CGTCCAAGGTCAAGGTCAATGAAAGAGACTCGAA | 4.94
ATCGAAAGGTCGACCAGGTGAGTATACACCGTTT | 3.1
CGTCAAAGTTCAACTGAGGTAACGTAAAGCACGC | 4.09
CCTAGTTGTTCAGGAGGTCACACACCGGATATGA | 3.76
TACCCTAGGTCATGGGCCAGTATACCACGCGAAC | 4.07
AATACAGGGTGACTAGGCCAGAGTAGGTACGAAT | 0.204
ATATGTAGGTTAGCTGAGGTCATTCAGACTAGGC | 4.72
ATATGTAGGTTATCGGGTCATACAGTTTGCGCAT | 3
TCTTGTAGGTCAATAGAGGTTAAGAAAGTGCGCT | 5.11
ATATGTAGGTTAGGGTCAGTCAGAAAGTAGGGAA | 3
TAGCCTAGGTCATTCAGGGGCAAGTATAGAAAGC | 4.97
CCGAGAAGGTTACGAGGGGGCATTCAGTGCGAAT | 7.2
CCTAGTTGGTCAAGGTCACATACGCTATAGGTAC | 3.56
CGCACTAGGTCATCCAGGACAGTGAATACATTGA | 2.21
